Experimental data reported in PubChem BioAssay (NCATS).
Records with an inconclusive call do not appear. The source made the active and inactive calls. Unless noted, the call rests on the fitted dose curve; in most records, active means well fitted curve in the direction sought with a large enough effect; inconclusive means small, poorly fitted or top-dose-only effect, or another doubt; inactive means no such curve, though single readings can be large; an effect the other way counts as inactive or inconclusive.

Experiments:
[1] = Quantitative High-Throughput drug screen in 47 multiple myeloma cell lines against the NCATS MIPE library collection: OPM2_DSMZ cell viability assay (AID 1919872); further: nearly all actives have a fitted effect of over 30% in size; further: potency means the concentration at half of the fitted maximal effect
In short: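 Myeloma cells (500 per well) were exposed to MIPE 4.0 compounds by pin transfer and incubated 48 hours at 37C, 5% CO2. Viability was read as ATP by CellTiter-Glo luminescence, normalised to DMSO (100%) and media-only (0%) wells.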

[2] = Quantitative High-Throughput drug screen in 47 multiple myeloma cell lines against the NCATS MIPE library collection: KMS11_JCRBsus cell viability assay (AID 1919873); further: nearly all actives have a fitted effect of over 50% in size; further: potency means the concentration at half of the fitted maximal effect
In short: (§1)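 Viability after 48 h drug exposure was measured as ATP-dependent luminescence. Cells, 500 per well, sat at 37 °C under 5% CO2; DMSO wells set 100%, media-only wells 0%.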

[3] = Quantitative High-Throughput drug screen in 47 multiple myeloma cell lines against the NCATS MIPE library collection: KMS28BM_JCRB cell viability assay (AID 1919874); further: nearly all actives have a fitted effect of over 35% in size; further: potency means the concentration at half of the fitted maximal effect
In short: as §1

[4] = qHTS drug screen for cell cycle checkpoint inhibitors in PARPi-resistant BRCA-mutant ovarian cancer cell lines. (AID 1963452; calls by dose curve); settings: PEO1/OlaR viability, CellTiter-Glo luminescence, 96 h, stronger effect = lower value
In short: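 PEO1, PEO4 and PEO1/OlaR ovarian cancer cells, 600 per well, exposed 96 h at 37C to a dilution series. Viability read by CellTiter-Glo luminescence, normalized to DMSO and empty wells; activity summarized as Z-AUC.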

[5] = qHTS for identification of novel therapeutic agents for treatment of microphthalmiaassociated transcription factor (MiT) renal cell carcinoma (RCC) (AID 1963991; calls by dose curve; further: potency means the concentration at half of the fitted maximal effect); settings: CellTiter-Glo, 48 h; for z-score: stronger effect = lower value
In short: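 Curves over 11 concentrations were fitted to CellTiter-Glo luminescence, scaled between empty wells (0%) and DMSO (100%) viability. Cells were UOK109, UOK124 and UOK145 TFE3-fusion RCC lines at 500/well, exposed 48 hours at 37 C.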

[6] = qHTS profiling for inhibitors of Plasmodium falciparum proliferation (AID 504749);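 further: 0% = DMSO vehicle and full inhibition = artemisinin control; nearly all actives have a fitted effect of over 60% in size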; settings: P. falciparum in erythrocytes, SYBR Green DNA, 72 h, at 28.7 µM (top of the series)
In short: (§2)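 Readout was DNA-dye fluorescence from lysed cultures, ex 485/em 535 nm. Parasitized red cells had grown 72 h with compound; data scaled between 0.29 uM artemisinin and DMSO wells and corrected using vehicle-only plates.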

[7] = system: 3D7; test: as above; settings: P. falciparum in erythrocytes, SYBR Green DNA, 72 h; series mostly up to 28.7 µM
In short: as §2

[8] = system: 7G8; test: as above; settings: P. falciparum in erythrocytes, SYBR Green DNA, 72 h; series mostly up to 28.7 µM
In short: as §2

[9] = Quantitative High-Throughput drug screen in 47 multiple myeloma cell lines against the NCATS MIPE library collection: RPMI8226_ATCC cell viability assay (AID 1919871); further: nearly all actives have a fitted effect of over 30% in size; further: potency means the concentration at half of the fitted maximal effect
In short: as §1

[10] = measured here: PEO1 parental Z-AUC
[11] = TFE3-RCC UOK109 viability, measured here: UOK109 Z-AUC
[12] = TFE3-RCC viability, measured here: UOK124 Z-AUC
[13] = TFE3-RCC viability, measured here: UOK145 Z-AUC

In the case of `C#CC1(O)CCC2C3CCC4=CC(=O)CCC4(C)C3CCC21C` (stereo not given), the Potency [1] is reported as “inactive”, the Potency [2] is reported as “inactive” and the Potency [3] is reported as 18.7 µM (active). The Z-AUC [4] was 0.597 (inactive), the Z-AUC [4, 10] was 0.372 and the Z-AUC ([4]; measured here: PEO4 Z-AUC) was 0.608. The z-score [5, 11] was 0.285, the z-score [5, 12] was 0.199 and the z-score [5, 13] was 0.147. The activity, negative = inhibition ([6]; parasite line A) was 7.72% (inactive), the activity, negative = inhibition ([6]; parasite line B) was 0.354% (inactive) and the Potency [7] was “inactive”. For the same compound, the Potency [8] was “inactive”.
With `C[C@@H]1[C@H](O)[C@@H](C)C=CC=CCCC=CC=CC=CC=C[C@H](O[C@H]2O[C@@H](C)[C@H](O)[C@@H](N)[C@@H]2O)CC2O[C@](O)(C[C@@H](O)[C@H](O)CC[C@@H](O)C[C@@H](O)C[C@@H](O)CC(=O)O[C@H]1C)C[C@H](O)[C@H]2C(=O)O` the Potency [1] was “inactive”, the Potency [2] was “inactive” and the Potency [3] was “inactive”. The z-score [5, 11] was 0.777, the z-score [5, 12] was 0.659 and the z-score [5, 13] was -1.57.
For `CCOP(=O)(OCC)C(C)NC(=O)N(CCCl)N=O` (stereo not given), the Potency [9] was “inactive”, the Potency [2] was “inactive” and the Potency [3] was “inactive”. For the same compound, the Z-AUC [4] was 1.21 (inactive), the Z-AUC [4, 10] was 0.417 and the Z-AUC ([4]; measured here: PEO4 Z-AUC) was 0.472. It also gave a z-score [5, 11] of 0.0132, a z-score [5, 12] of -0.441 and a z-score [5, 13] of 0.402.
In the case of `CN(C)[C@@H]1C(=O)C(C(N)=O)=C(O)[C@@]2(O)C(=O)C3=C(O)c4c(O)cccc4[C@@](C)(O)[C@H]3[C@H](O)[C@@H]12`, the Potency [1] is reported as 20.9 µM (active), the Potency [2] is reported as “inactive” and the Potency [3] is reported as “inactive”. For the same compound, the Z-AUC [4] was -0.415 (inactive), the Z-AUC [4, 10] was -0.31 and the Z-AUC ([4]; measured here: PEO4 Z-AUC) was 0.0838. It also gave a z-score [5, 11] of 2.05, a z-score [5, 12] of 0.404 and a z-score [5, 13] of 0.671.
For `C[C@]12Cc3cn[nH]c3C[C@@H]1CC[C@@H]1[C@H]2CC[C@@]2(C)[C@H]1CC[C@]2(C)O`, the Potency [1] was “inactive” and the Potency [3] was “inactive”.
In the case of `C[C@]12CC[C@H](O)CC1=CC[C@H]1[C@H]3CCC(=O)[C@@]3(C)CC[C@@H]12`, the Potency [1] is reported as “inactive” and the Potency [2] is reported as 23.5 µM (active).
For `CSCC[C@@H](NC(=O)[C@@H](Cc1ccccc1)NC(=O)CNC(=O)CNC(=O)[C@@H](N)Cc1ccc(O)cc1)C(=O)O`, the Potency [1] was “inactive”, the Potency [2] was “inactive” and the Potency [3] was “inactive”. For the same compound, the Z-AUC [4] was 1.29 (inactive), the Z-AUC [4, 10] was 1.17 and the Z-AUC ([4]; measured here: PEO4 Z-AUC) was 1.05. For the same compound, the z-score [5, 11] was 0.576, the z-score [5, 12] was 0.642 and the z-score [5, 13] was 1.12.
In the case of `C[C@]12CC[C@H]3[C@@H](CCC4=CC(=O)CC[C@@]43C)[C@H]1CC[C@H]2OC(=O)CCC1CCCC1`, the Potency [1] is reported as “inactive”, the Potency [2] is reported as “inactive” and the Potency [3] is reported as “inactive”. For the same compound, the Z-AUC [4] was -0.757 (inactive), the Z-AUC [4, 10] was -0.855 and the Z-AUC ([4]; measured here: PEO4 Z-AUC) was -0.842.
With `CCOC(=O)Nc1ccc(NCc2ccc(F)cc2)cc1N` the Potency [1] was “inactive”, the Potency [2] was “inactive” and the Z-AUC [4] was -0.328 (inactive). For the same compound, the Z-AUC [4, 10] was 0.0556 and the Z-AUC ([4]; measured here: PEO4 Z-AUC) was 0.397.
For `CC(C)[C@H]1C(=O)N[C@H](CO)Cc2c[nH]c3cccc(c23)N1C`, the Potency [1] was 0.0662 µM (active), the Potency [2] was “inactive” and the Z-AUC [4] was 0.277 (inactive). It also gave a Z-AUC [4, 10] of -0.654 and a Z-AUC ([4]; measured here: PEO4 Z-AUC) of -0.578.
For `O=C(Oc1ccc([N+](=O)[O-])cc1)N1CCC(C(O)(c2ccc3c(c2)OCO3)c2ccc3c(c2)OCO3)CC1`, the Potency [1] was “inactive”, the Potency [2] was “inactive” and the Potency [3] was “inactive”. The Z-AUC [4] was 0.0942 (inactive), the Z-AUC [4, 10] was 0.266 and the Z-AUC ([4]; measured here: PEO4 Z-AUC) was 0.407.
With `C=C[C@@H]1CN2CCC1C[C@@H]2[C@@H](O)c1ccnc2ccccc12` (stereo not given in full) the Potency [1] was 20.9 µM (active), the Potency [2] was 20.9 µM (active) and the Potency [3] was 23.5 µM (active).
With `C[C@@H]1CC[C@H]2[C@@H](C)C(=O)O[C@@H]3O[C@@]4(C)CC[C@H]1[C@]32OO4` the Potency [1] was 0.264 µM (active), the Potency [2] was “inactive” and the z-score [5, 11] was 0.72. It also gave a z-score [5, 12] of 0.74 and a z-score [5, 13] of 0.344.
In the case of `Cc1ccccc1-n1c(Cn2cnc3c(N)ncnc32)nc2cccc(C)c2c1=O`, the Potency [1] is reported as 1.05 µM (active), the Potency [3] is reported as 0.372 µM (active) and the Z-AUC [4] is reported as -0.47 (inactive). The Z-AUC [4, 10] was 0.542, the Z-AUC ([4]; measured here: PEO4 Z-AUC) was 0.532 and the Potency ([5]; TFE3-RCC UOK109 viability) was 0.235 µM (active). For the same compound, the z-score [5, 11] was -2.22, the z-score [5, 12] was -1.13 and the z-score [5, 13] was -1.88.
For `N#C[C@H](O[C@@H]1O[C@H](CO[C@@H]2O[C@H](CO)[C@H](O)[C@H](O)[C@H]2O)[C@H](O)[C@H](O)[C@H]1O)c1ccccc1`, the Potency [9] was 23.5 µM (active), the Potency [2] was 7.43 µM (active) and the Potency [3] was 18.7 µM (active).
In the case of `Cc1nc(-c2ccc(-c3ccc(C(=O)N4CCc5cc6c(cc54)C4(CCN(C)CC4)CO6)cc3)c(C)c2)no1`, the Potency [1] is reported as “inactive”, the Potency [2] is reported as “inactive” and the Potency [3] is reported as “inactive”.
With `CC(C)N(CCNC(=O)CN1CCCC1=O)C(C)C` the Potency [1] was “inactive”, the Potency [2] was “inactive” and the Potency [3] was “inactive”. It also gave a z-score [5, 11] of 0.955, a z-score [5, 12] of 0.437 and a z-score [5, 13] of 0.681.
With `COc1ccc(N(C(=O)Oc2c(C)cccc2C)c2ccnc(Nc3ccc(N4CCN(C)CC4)cc3)n2)c(OC)c1` the Potency [9] was 4.18 µM (active), the Potency [2] was 9.35 µM (active) and the Potency [3] was 7.43 µM (active). For the same compound, the Z-AUC [4] was -0.241 (inactive), the Z-AUC [4, 10] was 0.364 and the Z-AUC ([4]; measured here: PEO4 Z-AUC) was 0.481.
For `C[C@]12CC[C@@H]3[C@@H](CCC4=CC(=O)CC[C@@H]43)[C@@H]1CC[C@@H]2OC(=O)CCc1ccccc1`, the Potency [1] was “inactive”, the Potency [2] was “inactive” and the Potency [3] was “inactive”. For the same compound, the Z-AUC [4] was -0.102 (inactive), the Z-AUC [4, 10] was -0.728 and the Z-AUC ([4]; measured here: PEO4 Z-AUC) was -0.686. It also gave a z-score [5, 11] of 0.952, a z-score [5, 12] of 0.605 and a z-score [5, 13] of -2.12.
For `CCN(CC)C(=O)c1ccc(C2=CC3(CCNCC3)Oc3cccc(O)c32)cc1`, the Potency [1] was “inactive”, the Potency [2] was “inactive” and the Potency [3] was “inactive”. For the same compound, the Z-AUC [4] was -0.151 (inactive), the Z-AUC [4, 10] was 0.834 and the Z-AUC ([4]; measured here: PEO4 Z-AUC) was 0.745.
For `CC(=O)OCC1=C(C(=O)O)N2C(=O)[C@@H](N)[C@@H]2SC1`, the Potency [1] was “inactive”, the Potency [2] was “inactive” and the Potency [3] was “inactive”. For the same compound, the z-score [5, 11] was -1.76, the z-score [5, 12] was 0.735 and the z-score [5, 13] was 1.3. For the same compound, the Potency [7] was “inactive” and the Potency [8] was “inactive”.
